Experimental data: the supplement of paper PMC13380429

Test system: Vero E6 infected with SARS-CoV-2
Experiment: inhibition of SARS-CoV-2 cytopathic effect; higher = more antiviral protection, active = above 15
Conditions: 833.33 nM; 48 h

SMILES | inhibition of SARS-CoV-2 cytopathic effect
COc1ccc(-c2oc3cc(OC)ccc3c2C(=O)c2ccc(C#N)cc2)cc1 | -3.9% (inactive)
CC1(C)CCC2=C(O1)c1ccccc1C(=O)C2=O [beta-lapachone] | -1.46% (inactive)
CCCCCCCCCCCCCCCCO [1-hexadecanol] | -0.99% (inactive)
CC(=O)OC[C@H]1O[C@@](COC(C)=O)(O[C@H]2O[C@H](COC(C)=O)[C@@H](OC(C)=O)[C@H](OC(C)=O)[C@H]2OC(C)=O)[C@@H](OC(C)=O)[C@@H]1OC(C)=O [sucrose-octaacetate] | -0.47% (inactive)
CCC(=O)OCN1C(=O)C=CC1=O | 1.73% (inactive)
N=C(N)NC(=O)c1cnccn1 [pyrazinoylguanidine] | -5.59% (inactive)
C[C@@H](O)[C@H]1C(=O)N2C(C(=O)O)=C(SCCNC=N)C[C@H]12 [imipenem] | 2.66% (inactive)
COc1ccc(-n2c(SCCCN3C(=O)c4cccc5cccc(c45)C3=O)nnc2-c2ccncc2)cc1 | -0.8% (inactive)
Cc1nn(C)c2c1C(c1ccc(C(F)(F)F)cc1)C(C#N)=C(N)O2 (configuration not stated) | -1.63% (inactive)
COc1cc(NC(=O)Nc2cccc(CNC(=O)O[C@H]3CCOC3)c2)ccc1-c1cnco1 [merimepodib] | 2.5% (inactive)
O=C(CC12CC3CC(CC(C3)C1)C2)Nc1cccc2nc(NCCNCCO)ccc12 | 4.43% (inactive)
N[C@@H](CSS(=O)(=O)O)C(=O)O [S-sulfo-L-cysteine] | 1.93% (inactive)
CN1CCN(C(=O)O[C@H]2c3nccnc3C(=O)N2c2ccc(Cl)cn2)CC1 | 2.34% (inactive)
Cc1cc2ncc(C(=O)NCC(C)(C)NCC(=O)N3CCC[C@H]3C#N)cn2n1 [anagliptin] | 0.84% (inactive)
Cn1cc([S+](C)[O-])c(=O)c2ccc(F)cc21 (configuration not stated) [flosequinan] | 2.01% (inactive)
O=C(Cn1ccnc1[N+](=O)[O-])NCCO [etanidazole] | -1.27% (inactive)
C=CC[N+]1([C@H]2C[C@H]3[C@@H]4CC[C@H]5C[C@H](O)[C@@H](N6CCOCC6)C[C@]5(C)[C@H]4CC[C@]3(C)[C@H]2OC(C)=O)CCCC1 | 1.73% (inactive)
CCC1=C[C@@H]2CN3CCc4c([nH]c5ccccc45)[C@@](C(=O)OC)(C2)[C@@H]13 [catharanthine] | 0.93% (inactive)
Cc1c(Cl)c(C)[n+]([O-])c(Cl)c1-c1noc(-c2cc(O)c(O)c([N+](=O)[O-])c2)n1 [opicapone] | 0.43% (inactive)
CC1(C)C(=O)NC2=C1C(=O)C(=O)c1ccccc12 | 1.58% (inactive)
CC(NCCc1ccc(O)cc1)C(O)c1ccc(O)cc1 (configuration not stated) [ritodrine] | -2.19% (inactive)
N=C(N)SCCc1ccc(OCc2ccc([N+](=O)[O-])cc2)cc1 | -2.92% (inactive)
COc1ccc2c(c1)C(=O)N(CCc1ccc(S(=O)(=O)NC(=O)NC3CCCCC3)cc1)C(=O)C2(C)C [gliquidone] | -0.14% (inactive)
CSc1ccccc1OCC(O)CNC(C)C (configuration not stated) [tiprenolol] | 0.37% (inactive)
C[C@H]1[C@H](C)CC[C@]2(C(=O)O)CC[C@]3(C)C(=CC[C@@H]4[C@@]5(C)C[C@@H](O)[C@H](O)[C@@](C)(CO)[C@@H]5CC[C@]43C)[C@H]12 [asiatic-acid] | 1.12% (inactive)
C=C[C@@]1(C)CC(=O)[C@]2(O)[C@@]3(C)[C@@H](O)CCC(C)(C)[C@@H]3[C@H](OC(=O)CCN(C)C)[C@H](OC(C)=O)[C@@]2(C)O1 [colforsin-daproate] | 3.07% (inactive)
Cc1cc(NC(=O)NCCN2CCC(O)(Cc3ccccc3)CC2)c2ccccc2n1 [palosuran] | 2.2% (inactive)

Same assay, conditions: 10000 nM; 48 h

SMILES | inhibition of SARS-CoV-2 cytopathic effect
O=C1NC(=O)C(c2ccccc2)(c2ccccc2)N1 [phenytoin] | 0.37% (inactive)
CC(=O)Nc1ncc([N+](=O)[O-])s1 [nithiamide] | -1.53% (inactive)
C[C@H](N)Cc1cccc(O)c1 [gepefrine] | 0.56% (inactive)
Fc1ccc(C(c2ccc(F)cc2)N2CCN(C/C=C/c3ccccc3)CC2)cc1 [flunarizine] | -3.88% (inactive)
O=c1cc(-c2ccc(O)cc2)oc2cc(O)cc(O)c12 [apigenin] | 6.4% (inactive)
CCCCCCCCCCCCCCCCCC(=O)OCC(O)CO (configuration not stated) [monostearin] | -0.08% (inactive)
C[C@]12CC[C@H]3[C@@H](CC[C@]4(O)C[C@@H](O)CC[C@]34C=O)[C@@]1(O)CC[C@@H]2C1=CC(=O)OC1 [K-strophanthidin] | -16.9% (inactive)
Nc1nc2c(ccc3ccccc32)s1 | -1.09% (inactive)
CCCCOc1ccc(OCCCN2CCOCC2)cc1 [pramoxine] | 0.79% (inactive)
CC1CC(OC(=O)C(O)c2ccccc2)CC(C)(C)C1 (configuration not stated) [cyclandelate] | -1.81% (inactive)
Cc1c[nH]c2ncnc(N3CCC(CN)(C(=O)Nc4cccc(OC(=O)N(C)C)c4)CC3)c12 | 5.79% (inactive)
CCCCCCCCNC(=O)/C(C#N)=C/c1cn(CCCN(C)C)c2ccccc12 [dynole-34-2] | 12.6% (inactive)
C=C1/C(=C\C=C2/CCC[C@]3(C)[C@@H]([C@H](C)OCCC(C)(C)O)CC[C@@H]23)C[C@@H](O)C[C@@H]1O [maxacalcitol] | -0.56% (inactive)
COc1ccc(-c2oc3cc(OC)ccc3c2C(=O)c2ccc(C#N)cc2)cc1 | 1.7% (inactive)
CC1(C)CCC2=C(O1)c1ccccc1C(=O)C2=O [beta-lapachone] | 10.9% (inactive)
CCCCCCCCCCCCCCCCO [1-hexadecanol] | -4.02% (inactive)
CC(=O)OC[C@H]1O[C@@](COC(C)=O)(O[C@H]2O[C@H](COC(C)=O)[C@@H](OC(C)=O)[C@H](OC(C)=O)[C@H]2OC(C)=O)[C@@H](OC(C)=O)[C@@H]1OC(C)=O [sucrose-octaacetate] | -0.86% (inactive)
CCC(=O)OCN1C(=O)C=CC1=O | 1.22% (inactive)
N=C(N)NC(=O)c1cnccn1 [pyrazinoylguanidine] | -0.5% (inactive)
C[C@@H](O)[C@H]1C(=O)N2C(C(=O)O)=C(SCCNC=N)C[C@H]12 [imipenem] | 4.17% (inactive)

SMILES | inhibition of SARS-CoV-2 cytopathic effect
COc1ccc(-n2c(SCCCN3C(=O)c4cccc5cccc(c45)C3=O)nnc2-c2ccncc2)cc1 | -1.41% (inactive)
Cc1nn(C)c2c1C(c1ccc(C(F)(F)F)cc1)C(C#N)=C(N)O2 (configuration not stated) | 2.56% (inactive)
COc1cc(NC(=O)Nc2cccc(CNC(=O)O[C@H]3CCOC3)c2)ccc1-c1cnco1 [merimepodib] | 8.45% (inactive)
O=C(CC12CC3CC(CC(C3)C1)C2)Nc1cccc2nc(NCCNCCO)ccc12 | 4.98% (inactive)
N[C@@H](CSS(=O)(=O)O)C(=O)O [S-sulfo-L-cysteine] | 0.23% (inactive)
CN1CCN(C(=O)O[C@H]2c3nccnc3C(=O)N2c2ccc(Cl)cn2)CC1 | 0.85% (inactive)
Cc1cc2ncc(C(=O)NCC(C)(C)NCC(=O)N3CCC[C@H]3C#N)cn2n1 [anagliptin] | 0.07% (inactive)
Cn1cc([S+](C)[O-])c(=O)c2ccc(F)cc21 (configuration not stated) [flosequinan] | 0.19% (inactive)
O=C(Cn1ccnc1[N+](=O)[O-])NCCO [etanidazole] | -0.88% (inactive)
C=CC[N+]1([C@H]2C[C@H]3[C@@H]4CC[C@H]5C[C@H](O)[C@@H](N6CCOCC6)C[C@]5(C)[C@H]4CC[C@]3(C)[C@H]2OC(C)=O)CCCC1 | 0.75% (inactive)
CCC1=C[C@@H]2CN3CCc4c([nH]c5ccccc45)[C@@](C(=O)OC)(C2)[C@@H]13 [catharanthine] | 2.81% (inactive)
Cc1c(Cl)c(C)[n+]([O-])c(Cl)c1-c1noc(-c2cc(O)c(O)c([N+](=O)[O-])c2)n1 [opicapone] | -1.39% (inactive)
CC1(C)C(=O)NC2=C1C(=O)C(=O)c1ccccc12 | -10.5% (inactive)
CC(NCCc1ccc(O)cc1)C(O)c1ccc(O)cc1 (configuration not stated) [ritodrine] | -1.02% (inactive)
N=C(N)SCCc1ccc(OCc2ccc([N+](=O)[O-])cc2)cc1 | -4.41% (inactive)
COc1ccc2c(c1)C(=O)N(CCc1ccc(S(=O)(=O)NC(=O)NC3CCCCC3)cc1)C(=O)C2(C)C [gliquidone] | -0.29% (inactive)
CSc1ccccc1OCC(O)CNC(C)C (configuration not stated) [tiprenolol] | 3.9% (inactive)
C[C@H]1[C@H](C)CC[C@]2(C(=O)O)CC[C@]3(C)C(=CC[C@@H]4[C@@]5(C)C[C@@H](O)[C@H](O)[C@@](C)(CO)[C@@H]5CC[C@]43C)[C@H]12 [asiatic-acid] | -3.69% (inactive)
C=C[C@@]1(C)CC(=O)[C@]2(O)[C@@]3(C)[C@@H](O)CCC(C)(C)[C@@H]3[C@H](OC(=O)CCN(C)C)[C@H](OC(C)=O)[C@@]2(C)O1 [colforsin-daproate] | 29.6% (active)
Cc1cc(NC(=O)NCCN2CCC(O)(Cc3ccccc3)CC2)c2ccccc2n1 [palosuran] | 1.86% (inactive)
